Laboratory results from PubChem BioAssay.
Records with an inconclusive call do not appear. Calls of active or inactive are those of the source.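 The calls were made as follows, unless noted: active = normalized viability below 100% at a tested concentration; inactive = the rest.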

Legend:
[1] = growth inhibition of DIPG glioma cells, dose response, cell-based, SU-DIPG-XVII, MIPE5.0, CellTiter-Glo, qHTS (AID 1347060; cut-off not given, nearly all actives have AC50 up to about 26 µM;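 also: cells exposed to compound for 48 hours before viability readout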); conditions: SU-DIPG-XVII viability, CellTiter-Glo ATP luminescence
[2] = growth inhibition of DIPG glioma cells, dose response, cell-based, SU-DIPG-IV, MIPE4.0, CellTiter-Glo, qHTS (AID 1347063; cut-off not given, nearly all actives have AC50 up to about 30 µM;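 also: compound exposure lasted 48 hours before the viability readout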); conditions: SU-DIPG-IV viability, CellTiter-Glo ATP luminescence
[3] = growth inhibition of DIPG glioma cells, dose response, cell-based, SU-DIPG-XIII, MIPE5.0, CellTiter-Glo, qHTS (AID 1347064; cut-off not given, nearly all actives have AC50 up to about 23 µM;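 also: cells exposed to compound for 48 hours before the viability read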); conditions: SU-DIPG-XIII viability, CellTiter-Glo ATP luminescence
[4] = viability loss in pontine glioma line – cell-based, SU-DIPG-XXV, MIPE5.0, CellTiter-Glo, qHTS, dose response (AID 1347065; cut-off not given, nearly all actives have AC50 up to about 26 µM;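 also: cells exposed to compound for 48 hours before ATP readout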); conditions: CellTiter-Glo ATP luminescence
[5] = JHH-DIPG-1 glioma cell viability, MIPE5.0 library, CellTiter-Glo luminescence, qHTS (AID 1347067; cut-off not given, nearly all actives have AC50 up to about 26 µM;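 also: cells exposed to compound for 48 hours before readout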); conditions: JHH-DIPG-1 glioma viability, CellTiter-Glo ATP luminescence
[6] = SU-DIPG-XXV glioma cell viability, MIPE5.0 library, qHTS (AID 1347068; cut-off not given, nearly all actives have IC50 up to about 30 µM;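 also: cells exposed to compound for 48 hours before viability readout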)
[7] = sensitizers of A549 cells to miR-34 induction, primary screen, imaging, A549 dox-inducible miR-34, nuclei and caspase counts (AID 1347080;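 active = compounds whose cell count with miR-34 switched on is under 0.7 times the count with it off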); conditions: A549 miR-34 inducible, Hoechst nuclei count, 48 h
[8] = modifiers of HSF1 nuclear foci, imaging, Selleck Cancer Library (AID 1347162; in the data active = plate-normalised HSF1 focus index below about 0.46); conditions: human cells, at 10 µM; SSMD: measured here: HSF1 foci SSMD mean; cell count: measured here: cell number; plate-normalised HSF1 focus index: stronger effect = lower value
[9] = survival rescue of mitochondrial mutant cells in low glucose, primary screen, MELAS cybrids, Rieske KO mouse fibroblasts, CellTiter-Glo (AID 1508586;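 active = mean z-score across replicates of 1.96 or higher in either the MELAS or the Rieske mutant cell line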;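 also: z relative to plate mean and SD of compound and empty wells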)
[10] = ovarian cancer cell viability with rucaparib, profiling panel, oncology-focused library, rucaparib conditional (AID 1508598); conditions: patient-derived ovarian cancer cells, CellTiter-Glo viability, 144 h, stronger effect = lower value
[11] = SU-DIPG-VI glioma cell viability, MIPE4.0 library, CellTiter-Glo luminescence, qHTS (AID 1347066; cut-off not given, nearly all actives have AC50 up to about 30 µM;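 also: cells exposed to compound for 48 hours before readout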); conditions: CellTiter-Glo ATP luminescence
[12] = at 0.000305 µM, OCI-C5x cells, with rucaparib 10 µM, 100% = cells with rucaparib alone
[13] = at 0.000305 µM, OCI-C5x cells, without rucaparib
[14] = at 0.000305 µM, OCI-P5x cells, with rucaparib 20 µM, 100% = cells with rucaparib alone
[15] = at 0.000305 µM, OCI-P5x cells, without rucaparib
[16] = at 0.00122 µM, OCI-C5x cells, with rucaparib 10 µM, 100% = cells with rucaparib alone
[17] = at 0.00122 µM, OCI-C5x cells, without rucaparib
[18] = at 0.00122 µM, OCI-P5x cells, with rucaparib 20 µM, 100% = cells with rucaparib alone
[19] = at 0.00122 µM, OCI-P5x cells, without rucaparib
[20] = at 0.00488 µM, OCI-C5x cells, with rucaparib 10 µM, 100% = cells with rucaparib alone
[21] = at 0.00488 µM, OCI-C5x cells, without rucaparib
[22] = at 0.00488 µM, OCI-P5x cells, with rucaparib 20 µM, 100% = cells with rucaparib alone
[23] = at 0.00488 µM, OCI-P5x cells, without rucaparib
[24] = at 0.0195 µM, OCI-C5x cells, with rucaparib 10 µM, 100% = cells with rucaparib alone
[25] = at 0.0195 µM, OCI-C5x cells, without rucaparib
[26] = at 0.0195 µM, OCI-P5x cells, with rucaparib 20 µM, 100% = cells with rucaparib alone
[27] = at 0.0195 µM, OCI-P5x cells, without rucaparib
[28] = at 0.0781 µM, OCI-C5x cells, with rucaparib 10 µM, 100% = cells with rucaparib alone
[29] = at 0.0781 µM, OCI-C5x cells, without rucaparib
[30] = at 0.0781 µM, OCI-P5x cells, with rucaparib 20 µM, 100% = cells with rucaparib alone
[31] = at 0.0781 µM, OCI-P5x cells, without rucaparib
[32] = at 0.313 µM, OCI-C5x cells, with rucaparib 10 µM, 100% = cells with rucaparib alone
[33] = at 0.313 µM, OCI-C5x cells, without rucaparib
[34] = at 0.313 µM, OCI-P5x cells, with rucaparib 20 µM, 100% = cells with rucaparib alone
[35] = at 0.313 µM, OCI-P5x cells, without rucaparib
[36] = at 1.25 µM, OCI-C5x cells, with rucaparib 10 µM, 100% = cells with rucaparib alone
[37] = at 1.25 µM, OCI-C5x cells, without rucaparib
[38] = at 1.25 µM, OCI-P5x cells, with rucaparib 20 µM, 100% = cells with rucaparib alone
[39] = at 1.25 µM, OCI-P5x cells, without rucaparib
[40] = at 5 µM, OCI-C5x cells, with rucaparib 10 µM, 100% = cells with rucaparib alone
[41] = at 5 µM, OCI-C5x cells, without rucaparib
[42] = at 5 µM, OCI-P5x cells, with rucaparib 20 µM, 100% = cells with rucaparib alone
[43] = at 5 µM, OCI-P5x cells, without rucaparib

Q: What does the source list for Cc1ccc(F)c(NC(=O)Nc2ccc(-c3cccc4[nH]nc(N)c34)cc2)c1?
A: AC50 [1]: 14.8 µM (active); AC50 [2]: 14.8 µM (active); AC50 [3]: 7.42 µM (active); AC50 [4]: 8.33 µM (active); AC50 [5]: 1.05 µM (active); IC50 [6]: 18.6 µM (active); fold change ([7]; stronger effect = lower value, cell number ratio, induced over uninduced): 0.905 (inactive); fold change ([7]; measured here: relative caspase fold change +Dox/-Dox): 0.989; cell count ([7]; measured here: total cells with miR-34 induction, stronger effect = lower value): 2590; cell count ([7]; measured here: total cells without miR-34 induction): 2860; SSMD [8]: 4.01; cell count [8]: 6540; plate-normalised HSF1 focus index [8]: 1.21 (inactive); z-score ([9]; MELAS cybrid survival, CellTiter-Glo 48 h, stronger effect = higher value): -0.438 (inactive); z-score ([9]; Rieske KO mouse fibroblast survival, CellTiter-Glo 72 h): 0.36; viability [10, 12]: 110% (inactive); viability [10, 13]: 114% (inactive); viability [10, 14]: 85.4% (active); viability [10, 15]: 19.5% (active); viability [10, 16]: 108% (inactive); viability [10, 17]: 112% (inactive); viability [10, 18]: 81.6% (active); viability [10, 19]: 16.8% (active); viability [10, 20]: 119% (inactive); viability [10, 21]: 112% (inactive); viability [10, 22]: 96.5% (active); viability [10, 23]: 97.7% (active); viability [10, 24]: 110% (inactive); viability [10, 25]: 119% (inactive); viability [10, 26]: 108% (inactive); viability [10, 27]: 97.3% (active); viability [10, 28]: 111% (inactive); viability [10, 29]: 110% (inactive); viability [10, 30]: 103% (inactive); viability [10, 31]: 102% (inactive); viability [10, 32]: 113% (inactive); viability [10, 33]: 107% (inactive); viability [10, 34]: 91.5% (active); viability [10, 35]: 90.2% (active); viability [10, 36]: 112% (inactive); viability [10, 37]: 123% (inactive); viability [10, 38]: 99.2% (active); viability [10, 39]: 87.8% (active); viability [10, 40]: 83.6% (active); viability [10, 41]: 145% (inactive); viability [10, 42]: 14.3% (active); viability [10, 43]: 35.5% (active)

Q: Which AC50 [1] does the source give for CNC(=O)c1cccc(-c2ccc3c(N4CCOC[C@@H]4C)nc(N4CCOC[C@@H]4C)nc3n2)c1 here?
A: 1.32 µM (active)

Q: What about the AC50 [2] of the same molecule?
A: 0.0209 µM (active)

Q: What about the AC50 [3] of the same molecule?
A: 0.118 µM (active)

Q: And the AC50 [4]?
A: 0.372 µM (active)

Q: Which AC50 [1] does the source give for C[C@H]1[C@H](O)O[C@@H]2O[C@@]3(C)CC[C@H]4[C@H](C)CC[C@@H]1[C@@]24OO3 here?
A: 2.95 µM (active)

Q: What about the AC50 [2] of the same molecule?
A: 2.96 µM (active)

Q: And the AC50 [3]?
A: 4.68 µM (active)

Q: And the AC50 [4]?
A: 7.42 µM (active)

Q: And the outcome [11]?
A: inactive

Q: For COc1ccc(-c2ccc3c(N4CCOC[C@@H]4C)nc(N4CCOC[C@@H]4C)nc3n2)cc1CO, which AC50 [1] is on record?
A: 0.209 µM (active)

Q: And the AC50 [2]?
A: 0.00935 µM (active)

Q: What about the AC50 [3] of the same molecule?
A: 0.661 µM (active)

Q: What about the AC50 [4] of the same molecule?
A: 0.105 µM (active)

Q: And the AC50 [5]?
A: 0.059 µM (active)

Q: What about the SSMD [8] of the same molecule?
A: -0.138

Q: And the cell count [8]?
A: 7120

Q: And the plate-normalised HSF1 focus index [8]?
A: 0.995 (inactive)

Q: What about the viability [10, 12] of the same molecule?
A: 112% (inactive)

Q: And the viability [10, 13]?
A: 106% (inactive)

Q: And the viability [10, 14]?
A: 87.2% (active)

Q: And the viability [10, 15]?
A: 93% (active)

Q: And the viability [10, 16]?
A: 122% (inactive)

Q: What about the viability [10, 17] of the same molecule?
A: 105% (inactive)

Q: And the viability [10, 18]?
A: 94.9% (active)

Q: What about the viability [10, 19] of the same molecule?
A: 92.8% (active)

Q: And the viability [10, 20]?
A: 124% (inactive)

Q: What about the viability [10, 21] of the same molecule?
A: 119% (inactive)

Q: What about the viability [10, 22] of the same molecule?
A: 90.3% (active)

Q: What about the viability [10, 23] of the same molecule?
A: 91% (active)

Q: And the viability [10, 24]?
A: 116% (inactive)

Q: What about the viability [10, 25] of the same molecule?
A: 106% (inactive)

Q: What about the viability [10, 26] of the same molecule?
A: 72.9% (active)

Q: And the viability [10, 27]?
A: 62.8% (active)

Q: And the viability [10, 28]?
A: 71.2% (active)

Q: What about the viability [10, 29] of the same molecule?
A: 55.7% (active)

Q: What about the viability [10, 30] of the same molecule?
A: 43.6% (active)

Q: What about the viability [10, 31] of the same molecule?
A: 24.2% (active)

Q: And the viability [10, 32]?
A: 47.2% (active)

Q: And the viability [10, 33]?
A: 48.1% (active)

Q: What about the viability [10, 34] of the same molecule?
A: 34.3% (active)

Q: And the viability [10, 35]?
A: 17% (active)

Q: And the viability [10, 36]?
A: 54.1% (active)

Q: What about the viability [10, 37] of the same molecule?
A: 47.3% (active)

Q: What about the viability [10, 38] of the same molecule?
A: 30.6% (active)

Q: What about the viability [10, 39] of the same molecule?
A: 22.6% (active)

Q: And the viability [10, 40]?
A: 48% (active)

Q: What about the viability [10, 41] of the same molecule?
A: 47.3% (active)

Q: What about the viability [10, 42] of the same molecule?
A: 26.9% (active)

Q: What about the viability [10, 43] of the same molecule?
A: 20.8% (active)
